The assay has as its target T1, CRBN, Q96SW2.
T1 chain: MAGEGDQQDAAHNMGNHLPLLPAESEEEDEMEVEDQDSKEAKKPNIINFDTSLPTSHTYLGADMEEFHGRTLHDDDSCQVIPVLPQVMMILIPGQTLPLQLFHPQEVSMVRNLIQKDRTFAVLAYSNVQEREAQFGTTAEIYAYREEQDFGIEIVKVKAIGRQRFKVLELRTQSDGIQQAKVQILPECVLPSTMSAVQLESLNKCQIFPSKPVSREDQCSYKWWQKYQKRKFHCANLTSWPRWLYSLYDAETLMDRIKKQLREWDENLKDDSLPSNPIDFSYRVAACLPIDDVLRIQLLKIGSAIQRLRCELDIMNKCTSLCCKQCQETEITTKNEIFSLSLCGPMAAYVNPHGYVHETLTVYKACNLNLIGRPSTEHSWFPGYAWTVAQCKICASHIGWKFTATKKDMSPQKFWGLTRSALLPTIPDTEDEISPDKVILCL
The experiment in a line: log2 fold change of degron read counts, EGFP-low vs EGFP+ sorted cells (limma voom), compound-induced degradation; higher = more compound-induced degradation of the degron-EGFP fusion; degrons are variants of IKZF1/3 zinc finger 2; compound dose not given here. Particulars: Jurkat, 18 h.

[1] abbreviates: compound: compound 19 (5-tert-butyl-thalidomide).
Where [2] appears, read: compound: compound 22 (5-morpholino-thalidomide).
[3] abbreviates: compound: compound 33 (diphenyl IMiD analogue).

In all, about 8,300 sequences were measured (“log2 fold change of degron read counts, EGFP-low vs EGFP+ sorted cells (limma voom), compound-induced degradation”: median about -1.1, highest 2% from about 3.2 on). What follows is part of a selection rich in the highest values, with near analogues and random picks from the rest.
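Also: pooled lentiviral library of zinc finger degron-EGFP fusions in mCherry-positive Jurkat cells, FACS-sorted after compound exposure, with degron abundance counted by next-generation sequencing.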

On to FWCPVCGAFFTQKGNLLRHIKL [46F_47W_49P_50V_52G_53A_54F_55F_67L_, Q9UKT9], for which the “log2 fold change of degron read counts” value worked out at 2.23 under setting [1], 2.56 under setting [2], 1.97 under setting [3] and 0.614 (compound: thalidomide).

For the sequence FICNVCGACFTQKGNLLRHIKL [46F_47I_49N_50V_52G_53A_54C_55F_67L_, Q9UKT9], the “log2 fold change of degron read counts” value runs as follows: under setting [1], -2.35; under setting [2], -0.443; under setting [3], 0.594; (compound: thalidomide) 0.469.

For the sequence FRCNQCGHHFTQKGNLLRHIKL [46F_47R_49N_50Q_52G_53H_54H_55F_67L_, Q9UKT9], the “log2 fold change of degron read counts” value was -2.62 under setting [1], -2.49 under setting [2], -2.68 under setting [3] and -2.74 (compound: thalidomide).

With FMCNVCGAVFTQKGNLLRHIKL [46F_47M_49N_50V_52G_53A_54V_55F_67L_, Q9UKT9], the “log2 fold change of degron read counts” value runs as follows: under setting [1], -2.62; under setting [2], -1.87; under setting [3], 0.807; (compound: thalidomide) -0.813.

With FCCEVCGAWFTQKGNLLRHIKL [46F_47C_49E_50V_52G_53A_54W_55F_67L_, Q9UKT9], the “log2 fold change of degron read counts” value reads like this: under setting [1], -0.654; under setting [2], -0.581; under setting [3], 0.156; (compound: thalidomide) -0.895.

On to FKCEICGADFTQKGNLLRHIKL [46F_47K_49E_50I_52G_53A_54D_55F_67L_, Q9UKT9], for which the “log2 fold change of degron read counts” value under setting [1] was -1.37, the “log2 fold change of degron read counts” value under setting [2] was -3.36, the “log2 fold change of degron read counts” value under setting [3] was -2.54 and the “log2 fold change of degron read counts” value (compound: thalidomide) is -1.55.

With FFCPQCGAHFTQKGNLLRHIKL [46F_47F_49P_50Q_52G_53A_54H_55F_67L_, Q9UKT9], the “log2 fold change of degron read counts” value runs as follows: under setting [1], 0.0594; under setting [2], 0.455; under setting [3], 0.502; (compound: thalidomide) -0.835.

With FSCPICGRAFTQKGNLLRHIKL [46F_47S_49P_50I_52G_53R_54A_55F_67L_, Q9UKT9], the “log2 fold change of degron read counts” value reads like this: under setting [1], -0.662; under setting [2], -1.1; under setting [3], 0.646; (compound: thalidomide) 0.0583.

For the sequence FHCPICGAQFTQKGNLLRHIKL [46F_47H_49P_50I_52G_53A_54Q_55F_67L_, Q9UKT9], the “log2 fold change of degron read counts” value reads like this: under setting [1], 2.46; under setting [2], 2.8; under setting [3], 2.49; (compound: thalidomide) 1.66.

With FQCPICGAQFTQKGNLLRHIKL [46F_47Q_49P_50I_52G_53A_54Q_55F_67L_, Q9UKT9], the “log2 fold change of degron read counts” value under setting [1] was determined as 0.697, the “log2 fold change of degron read counts” value under setting [2] turned out to be 2.72, the “log2 fold change of degron read counts” value under setting [3] amounted to 2.41 and the “log2 fold change of degron read counts” value (compound: thalidomide) is 3.65.

As to FGCPICGAQFTQKGNLLRHIKL [46F_47G_49P_50I_52G_53A_54Q_55F_67L_, Q9UKT9], the “log2 fold change of degron read counts” value runs as follows: under setting [1], 3.58; under setting [2], 2.65; under setting [3], 1.84; (compound: thalidomide) 1.37.

For FDCPICGAQFTQKGNLLRHIKL [46F_47D_49P_50I_52G_53A_54Q_55F_67L_, Q9UKT9], the “log2 fold change of degron read counts” value runs as follows: under setting [1], 2.24; under setting [2], 1.5; under setting [3], 1.26; (compound: thalidomide) 2.56.

In the case of FCCPICGAQFTQKGNLLRHIKL [46F_47C_49P_50I_52G_53A_54Q_55F_67L_, Q9UKT9], the “log2 fold change of degron read counts” value under setting [1] came to 2.39, the “log2 fold change of degron read counts” value under setting [2] was 2.66, the “log2 fold change of degron read counts” value under setting [3] came to 2.87 and the “log2 fold change of degron read counts” value (compound: thalidomide) is 1.93.

On to FNCPICGAQFTQKGNLLRHIKL [46F_47N_49P_50I_52G_53A_54Q_55F_67L_, Q9UKT9], for which the “log2 fold change of degron read counts” value amounted to 2.48 under setting [1], 1.86 under setting [2], 1.27 under setting [3] and 1.1 (compound: thalidomide).

Regarding FMCEICGHLFTQKGNLLRHIKL [46F_47M_49E_50I_52G_53H_54L_55F_67L_, Q9UKT9], the “log2 fold change of degron read counts” value was -2.89 under setting [1], -3.26 under setting [2], -2.2 under setting [3] and -2.63 (compound: thalidomide).

FNCPICGRWFTQKGNLLRHIKL [46F_47N_49P_50I_52G_53R_54W_55F_67L_, Q9UKT9]: the “log2 fold change of degron read counts” value is -0.803 under setting [1], -0.856 under setting [2], 0.232 under setting [3] and -0.248 (compound: thalidomide).

For FTCSVCGHFFTQKGNLLRHIKL [46F_47T_49S_50V_52G_53H_54F_55F_67L_, Q9UKT9], the “log2 fold change of degron read counts” value was -1.8 under setting [1], -2.26 under setting [2], -2.2 under setting [3] and -2.2 (compound: thalidomide).

FCCDQCGAQFTQKGNLLRHIKL [46F_47C_49D_50Q_52G_53A_54Q_55F_67L_, Q9UKT9]: the “log2 fold change of degron read counts” value runs as follows: under setting [1], -1.9; under setting [2], -1.68; under setting [3], -1.17; (compound: thalidomide) -2.37.
